Shn3 inh set2 – inhibitors of Schnurri-3 3'UTR reporter in osteoblasts; inhibition, % at 12.5 µM; actives 0.52% (n = 360,000); Clone20 osteoblast Shn3 3'UTR firefly luciferase, 24 h;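 active = mean inhibition of at least 75% with every replicate also reaching 75%; inconclusive = mean inhibition at least 75% but some replicate below; inactive = mean inhibition below 75%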;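 also: 0% = median of neutral control wells and 100% = pilot-screen positive control compound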
TRPM1 prom inh – MITF TRPM1 promoter inhibition in SK-MEL-5 cells. SK-MEL-5 TRPM1 promoter luciferase, 24 h. inhibition, % at 12.5 µM. actives 0.83% (n = 330,000). AID 488899;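 active = mean inhibition across replicates of 60% or more, whatever share of single replicates reaches that level; inconclusive = some that reach 60%, reason not given; inactive = mean inhibition across replicates below 60%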
PAX8 inh HTS – lowers PAX8-driven luciferase in RMG-I cells; inhibition, % at 12.6 µM; actives 1.2% (n = 360,000); RMG-I TPO-luciferase reporter, SteadyGlo, 24 h;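 active = mean replicate inhibition at least 60% with every replicate also reaching 60%; inconclusive = only one of the two criteria is met; inactive = mean below 60% and not all replicates reaching 60%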;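 also: luciferase light reporting Pax8 driven TPO promoter activity; plate controls were median of neutral control wells for no effect and mitoxantrone controls for full effect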
ABHD5 PLIN5 PPI – inhibitors of human ABHD5-perilipin-5 interaction | actives 0.78% (n = 360,000) | Split G. princeps luciferase complementation, luminescence, 4 h | inhibition, % at 4 µM | Q00G26+Q8WTS1;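 active = inhibition above the mean inhibition across every tested compound plus 3 SD, cut at about 22% in these data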;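 also: 0% = DMSO only wells and the 100% control is not disclosed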
Target sequence (Q00G26 whole entry, looked up): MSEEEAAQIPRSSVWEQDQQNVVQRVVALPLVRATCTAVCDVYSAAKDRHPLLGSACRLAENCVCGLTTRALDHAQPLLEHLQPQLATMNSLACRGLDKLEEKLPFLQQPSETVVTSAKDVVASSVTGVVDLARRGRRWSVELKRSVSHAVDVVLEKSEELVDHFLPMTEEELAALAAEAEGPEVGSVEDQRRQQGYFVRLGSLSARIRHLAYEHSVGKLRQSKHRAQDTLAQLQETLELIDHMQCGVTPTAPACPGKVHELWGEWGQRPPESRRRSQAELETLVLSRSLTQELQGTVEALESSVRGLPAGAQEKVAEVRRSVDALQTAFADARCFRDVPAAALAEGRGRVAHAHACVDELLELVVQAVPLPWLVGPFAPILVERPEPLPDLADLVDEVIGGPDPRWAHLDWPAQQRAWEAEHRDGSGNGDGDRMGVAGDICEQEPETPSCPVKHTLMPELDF
Target sequence (Q8WTS1 whole entry, looked up): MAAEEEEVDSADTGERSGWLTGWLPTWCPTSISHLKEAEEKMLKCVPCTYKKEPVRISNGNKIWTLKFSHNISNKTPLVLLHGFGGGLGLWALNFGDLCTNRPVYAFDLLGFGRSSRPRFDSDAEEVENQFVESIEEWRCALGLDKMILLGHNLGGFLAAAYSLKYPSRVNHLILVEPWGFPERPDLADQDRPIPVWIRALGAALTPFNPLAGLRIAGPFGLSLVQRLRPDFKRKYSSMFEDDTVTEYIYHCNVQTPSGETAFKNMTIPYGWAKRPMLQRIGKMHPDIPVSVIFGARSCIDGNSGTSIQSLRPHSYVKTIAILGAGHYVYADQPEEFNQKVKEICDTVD
EWS-Fli inh – EWS/Fli transcriptional activity inhibition; actives 0.67% (n = 350,000); inhibition, % at 12.6 µM; AID 651661; A673 NR0B1-luciferase reporter, viability-normalised;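 active = mean inhibition of at least 50% after viability correction, with every replicate also passing that limit; inconclusive = mean reaches 50% but only one of two replicates passes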;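 also: firefly luciferase signal divided by Alamar Blue viability fluorescence both relative to DMSO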
Peg3 promoter – inhibitors of Peg3 promoter; actives 1.7% (n = 360,000); AID 588405; inhibition, % at 20 µM; HeLa PEG-Prom luciferase reporter, luminescence, overnight;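 active = inhibition of at least 50% at 20 µM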
* hit, by the source's call; ? = inconclusive; · = no result shown; ! = a repeat was not active. The list is not random: actives were taken first. Their share in the collection is about 3%.

SMILES	Shn3 inh set2	TRPM1 prom inh	PAX8 inh HTS	ABHD5 PLIN5 PPI	EWS-Fli inh	Peg3 promoter
CCOc1cc(CNC2CCCC2)cc(Cl)c1OCc1ccccc1	8.7	-4.3	·	8.1	·	56.6*
CCN1C/C(=C\c2cccc([N+](=O)[O-])c2)C(=O)/C(=C/c2cccc([N+](=O)[O-])c2)C1	95.0*	92.5*	54.9	20.8	82.4*	105.4*
Cc1cc(CN(C)C)c(O)c(C2(C)CCCCC2)c1	23.5	0.4	·	2.1	·	11.5
Cc1ccc(C)c(S(=O)(=O)N2CCN(Cc3ccc(O)c4ncccc34)CC2)c1	90.8*	73.9*	72.9*	13.9	23.4	37.5
C=C(C)c1nc(Oc2ccccc2)nc(Oc2ccccc2)n1	35.6	?	97.3*	10.7	42.1	106.0*
Cc1cccc(OCC(O)Cn2c(=N)n(Cc3ccccc3)c3ccccc32)c1 (stereo not drawn)	51.7	8.9	-10.2	0.4	-0.3	1.9
CC1CN(c2ccc([N+](=O)[O-])c(NCCOc3ccc(Cl)cc3)c2)CC(C)N1 (stereo not drawn)	-9.0	2.0	2.6	17.4	33.0	77.5*
CCCCOc1cccc(C(=O)Nc2ccc(NC(=O)c3cccs3)cc2)c1	73.9	54.2	5.7	-4.6	52.7*	42.4
Cc1ccccc1S(=O)(=O)N1C[C@H](O)COC[C@@H]2O[C@@H](CC(=O)N3CCC(Cc4ccccc4)CC3)CC[C@H]21	·	·	-28.6	·	5.2	·
O=C(Cn1c2ccccc2c(=O)c2ccccc21)N/N=C/c1ccc(N2CCCC2)c([N+](=O)[O-])c1	2.5	88.9*	7.7	-2.7	·	91.4*
Cc1cc(C)c[n+](C2=C([O-])c3ccccc3C(=O)/C2=N\S(=O)(=O)c2cccs2)c1	-4.2	104.5*	-6.2	-0.2	8.7	13.3
CN(C)c1cccc(F)c1C(=O)NC(=O)Nc1ccc(Cl)cc1	4.0	8.4	·	-9.0	52.9*	5.5
C[C@H]1CN([C@@H](C)CO)C(=O)Cc2cc(NC(=O)CCCCCC(=O)Nc3ccccc3N)ccc2O[C@H]1CN(C)S(=O)(=O)c1cn(C)cn1	·	·	·	·	-19.9	·
CN1CCN(c2ccccc2NC(=O)Cn2ncc3c([nH]c4ccccc43)c2=O)CC1	8.6	14.0	-14.7	11.4	·	-3.3
O=C(C[C@@H]1C[C@H]2c3cc(NS(=O)(=O)c4ccc(F)cc4)ccc3O[C@H]2[C@H](CO)O1)NCc1ccc(Cl)cc1	·	·	77.9*	·	-15.2	·
C[C@@H]1CN([C@H](C)CO)C(=O)c2cc(NC(=O)Nc3ccc(C(F)(F)F)cc3)ccc2O[C@@H]1CN(C)Cc1ccc(Cl)c(Cl)c1	·	·	·	·	-5.4	·
O=C(CNC(=O)c1cccc(Br)c1)N/N=C/c1cc(Br)cc(Br)c1O	-19.3	-4.0	9.0	-7.3	6.8	54.3*
O=S(=O)(c1cccc(F)c1)N1CC[C@@H]2[C@H](CO)Nc3ccc(C#Cc4cccc(F)c4)cc3[C@@H]21	·	·	0.0	·	2.2	·
CCS(=O)(=O)Nc1ccc2c(c1)C(=O)N(C)[C@H]1CC[C@H](CC(=O)NCc3ccccc3F)O[C@@H]1CO2	·	·	-8.0	·	0.7	·
C[C@@H]1CCCCO[C@H](CN(C)C(=O)Nc2ccc(C(F)(F)F)cc2)[C@@H](C)CN([C@@H](C)CO)C(=O)c2cc(NS(=O)(=O)c3ccc(F)cc3)ccc2O1	·	·	85.2*	·	-10.2	·
O=C1C(Nc2ccccc2)=C(N2CCCCC2)C(=O)c2ccccc21	5.6	74.8*	·	-34.6	·	33.8
O=C(c1cc(Cl)nc2ccccc12)N1CCN(S(=O)(=O)c2cccc(F)c2)CC1	3.9	13.3	-10.6	0.7	2.0	13.5
CC(CC(=O)N(CCC1=CCCCC1)c1c(N)n(Cc2ccccc2)c(=O)[nH]c1=O)c1ccccc1 (stereo not drawn)	19.1	?	-0.3	8.7	34.9	87.1*
C[C@@H]1CN([C@H](C)CO)C(=O)c2cc(NC(=O)CCCN(C)C)ccc2O[C@@H]1CN(C)C(=O)Nc1ccc2c(c1)OCO2	·	·	-16.7	·	·	·
C[C@@H](C[C@@H](O)[C@H](O)C(C)(C)O)[C@@H]1CC[C@]2(C)C3=CC[C@H]4C(C)(C)C(=O)CC[C@]4(C)[C@H]3CC[C@@]12C	92.1*	9.4	45.9	-2.9	42.7	33.5
SMILES	Shn3 inh set2	TRPM1 prom inh	PAX8 inh HTS	ABHD5 PLIN5 PPI	EWS-Fli inh	Peg3 promoter
C[C@@H]1CN([C@@H](C)CO)C(=O)c2cc(NC(=O)Cc3ccccc3)ccc2O[C@@H](C)CCCCO[C@@H]1CN(C)C(=O)c1ccncc1	·	·	-1.3	·	-0.6	·
COc1ccccc1CNC(=O)COC(=O)Cc1c(F)cccc1Cl	-6.6	2.4	65.9*	-1.5	-3.6	12.9
Cc1ccc(-n2nc(C)c3c(-c4cccs4)c(C#N)c(N)nc32)cc1	25.0	16.7	20.4	-0.6	·	86.4*
O=C(N[C@@H]1CC[C@@H](CCn2cc(-c3ccccn3)nn2)O[C@H]1CO)c1ccc(F)cc1	·	·	-12.3	·	-7.8	·
COc1ccc(C(CCNCc2ccc(N(C)C)cc2)c2ccccc2)cc1 (stereo not drawn)	52.5	33.2	4.5	12.3	47.8	106.7*
COc1ccc(-c2nc(-c3cccs3)no2)cc1	48.1	22.0	40.5	4.8	82.5*	10.6
CCOc1ccc2nc3cc(N=Nc4ccc(N)nc4N)ccc3c(N)c2c1	-1.3	72.8*	·	-8.1	·	74.0*
COc1ccccc1OS(=O)(=O)c1ccc(NC(C)=O)cc1	-14.2	5.0	12.4	3.1	-7.5	1.6
Clc1ccc2c(N/N=C/c3cccc(Br)c3)ccnc2c1	26.9	83.2*	0.3	5.3	·	76.1*
COc1ccc(CNC(=O)C(c2ccc(C)o2)N(Cc2cccs2)C(=O)Cc2cccs2)cc1 (stereo not drawn)	-6.5	11.1	8.6	0.3	·	59.5*
O=C(C[C@@H]1CC[C@@H]2[C@H](COC[C@@H](O)CN2Cc2ccc(Oc3ccccc3)cc2)O1)N1CCc2ccccc2C1	·	·	45.1	·	26.6	·
CCc1cc(C(=O)N/N=C/c2ccc(O)cc2)c2ccccc2n1	5.1	7.4	10.5	22.7*	-2.7	22.5
CC(NC(=O)Cn1ncc(Cl)c(Cl)c1=O)C12CC3CC(CC(C3)C1)C2 (stereo not drawn)	97.7*	108.5*	·	14.1	·	97.4*
O=[N+]([O-])c1ccccc1/C=C/c1ccncc1	·	·	-19.7	·	-19.1	·
C[C@@H](O)C#Cc1ccc([C@H]2[C@@H](CO)N3CCCCN(C(=O)Nc4ccccc4)C[C@@H]23)cc1	·	·	-21.8	·	3.4	·
N#Cc1cccc(-c2ccc(C3[C@@H]4CN(C(=O)Cc5ccccc5)C[C@H]3N4)cc2)c1 (stereo partly drawn)	·	·	-10.8	·	7.2	·
C[C@@H]1CN([C@H](C)CO)C(=O)c2cccc(NC(=O)C3CC3)c2O[C@H]1CN(C)C(=O)Nc1ccccc1	·	·	3.5	·	0.2	·
N#Cc1cccc(-c2ccc(C3[C@@H]4CN(C(=O)c5ccccn5)C[C@H]3N4)cc2)c1 (stereo partly drawn)	·	·	63.9*!	·	-4.2	·
COc1cccc(NC(=O)N[C@@H]2CC[C@@H](CC(=O)NCc3ccncn3)O[C@H]2CO)c1	·	·	3.9	·	-6.2	·
CCOc1ccc2nc(C)cc(Nc3cccc([N+](=O)[O-])c3)c2c1	8.4	83.5*	-3.0	5.0	72.0*	91.7*

From PubChem
